Data from PubChem BioAssay AID1159580 (chemical genetic matrix, 2015).
Hit rate of the full screen: of about 5,500 compounds, about 2,000 (36%) were called active. Not shown: some 18% with an inconclusive outcome. Rule as the data show it: active = normalized growth mostly below about 0.91 (no sharp cut-off); inconclusive = no clear call, values can overlap the other calls; inactive = mostly above about 0.92. Some of the results follow.

Assay: chemical genetic growth profiling, strain panel (AID 1159580);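 also: tested at 20 µM; growth read once vehicle control cultures reached saturation at 30 °C; 1 = growth at the plate median or of vehicle wells; lower values mean less growth of the strain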
Conditions: S. cerevisiae deletion strains, growth OD

Measured: normalized growth

CNS(=O)(=O)c1ccc(NC(=O)c2ccccc2C(=O)O)cc1
inactive: locus YAL021C, strain ccr4, stronger effect = lower value 1 | locus YAL026C, strain drs2, stronger effect = lower value 1 | locus YAL030W, strain snc1, stronger effect = lower value 1 | locus YBL061C, strain skt5, stronger effect = lower value 0.993 | locus YBR009C, strain hhf1, stronger effect = lower value 0.998 | locus YBR023C, strain chs3, stronger effect = lower value 1 | locus YBR171W, strain sec66, stronger effect = lower value 0.996 | locus YBR231C, strain swc5, stronger effect = lower value 0.991 | locus YBR279W, strain paf1, stronger effect = lower value 1 | locus YCL011C, strain gbp2, stronger effect = lower value 0.993 | locus YCL016C, strain dcc1, stronger effect = lower value 1 | locus YCL061C, strain MRC1, stronger effect = lower value 1 | locus YCL069W, strain vba3, stronger effect = lower value 1 | locus YCR088W, strain abp1, stronger effect = lower value 0.999 | locus YDL005C, strain med2, stronger effect = lower value 1 | locus YDL040C, strain nat1, stronger effect = lower value 1 | locus YDR001C, strain nth1, stronger effect = lower value 0.996 | locus YDR069C, strain doa4, stronger effect = lower value 0.995 | locus YDR137W, strain rgp1, stronger effect = lower value 1.01 | locus YDR159W, strain sac3, stronger effect = lower value 0.982 | locus YDR195W, strain ref2 0.977 | locus YDR297W, strain sur2, stronger effect = lower value 0.995 | locus YDR334W, strain swr1, stronger effect = lower value 1 | locus YDR335W, strain msn5, stronger effect = lower value 1 | locus YDR392W, strain spt3, stronger effect = lower value 0.968 | locus YEL003W, strain gim4, stronger effect = lower value 0.994 | locus YEL037C, strain rad23, stronger effect = lower value 1.01 | locus YEL061C, strain CIN8 (second series), stronger effect = lower value 0.999 | locus YER015W, strain faa2, stronger effect = lower value 0.989 | locus YER016W, strain bim1, stronger effect = lower value 1.01 | locus YER111C, strain swi4, stronger effect = lower value 1 | locus YER155C, strain BEM2 (second series), stronger effect = lower value 1 | locus YFR010W, strain ubp6, stronger effect = lower value 1.01 | locus YGL167C, strain pmr1, stronger effect = lower value 0.993 | locus YGL173C, strain kem1, stronger effect = lower value 0.997 | locus YGL227W, strain vid30, stronger effect = lower value 0.998 | locus YGL240W, strain doc1, stronger effect = lower value 0.988 | locus YGL253W, strain hxk2, stronger effect = lower value 0.998 | locus YHR013C, strain ard1, stronger effect = lower value 0.997 | locus YHR027C, strain rpn1, stronger effect = lower value 0.992 | locus YHR030C, strain SLT2, stronger effect = lower value 0.995 | locus YHR079C, strain IRE1, stronger effect = lower value 0.992 | locus YHR142W, strain chs7, stronger effect = lower value 1.02 | locus YJL092W, strain hpr5, stronger effect = lower value 0.995 | locus YJL095W, strain BCK1 (second series), stronger effect = lower value 0.99 | locus YJL095W, strain BCK1, stronger effect = lower value 0.981 | locus YJL115W, strain asf1, stronger effect = lower value 0.995 | locus YJL129C, strain trk1, stronger effect = lower value 1.02 | locus YJL154C, strain vps35, stronger effect = lower value 0.997 | locus YJL164C, strain tpk1, stronger effect = lower value 1.01 | locus YJL166W, strain qcr8, stronger effect = lower value 0.998 | locus YJL187C, strain SWE1, stronger effect = lower value 0.99 | locus YJR066W, strain TOR1, stronger effect = lower value 0.931 | locus YKL160W, strain elf1, stronger effect = lower value 1.01 | locus YKR026C, strain gcn3, stronger effect = lower value 0.979 | locus YKR091W, strain srl3, stronger effect = lower value 0.994 | locus YLL001W, strain dnm1, stronger effect = lower value 1.01 | locus YLL026W, stronger effect = lower value 0.995 | locus YLL041C, strain sdh2, stronger effect = lower value 1 | locus YLR027C, strain aat2, stronger effect = lower value 1 | locus YLR113W, strain HOG1, stronger effect = lower value 0.969 | locus YLR221C, strain rsa3, stronger effect = lower value 1 | locus YLR258W, strain gsy2, stronger effect = lower value 0.998 | locus YLR262C, strain YPT6 (second series), stronger effect = lower value 0.992 | locus YLR320W, strain mms22, stronger effect = lower value 1 | locus YLR342W, strain FKS1, stronger effect = lower value 0.994 | locus YLR357W, strain rsc2, stronger effect = lower value 0.994 | locus YLR370C, strain arc18, stronger effect = lower value 0.995 | locus YLR384C, strain iki3, stronger effect = lower value 0.992 | locus YML120C, strain ndi1, stronger effect = lower value 0.992 | locus YMR058W, strain fet3, stronger effect = lower value 0.998 | locus YMR125W, strain sto1, stronger effect = lower value 0.994 | locus YMR129W, stronger effect = lower value 1.01 | locus YMR205C, strain PFK2, stronger effect = lower value 0.967 | locus YMR231W, strain pep5, stronger effect = lower value 0.998 | locus YNL071W, strain lat1, stronger effect = lower value 1.01 | locus YNL183C, strain NPR1, stronger effect = lower value 0.933 | locus YNL209W, strain ssb2, stronger effect = lower value 0.997 | locus YNL248C, strain rpa49, stronger effect = lower value 0.998 | locus YNL322C, strain KRE1 (second series), stronger effect = lower value 0.998 | locus YNR049C, strain mso1, stronger effect = lower value 1 | locus YOR001W, strain rrp6, stronger effect = lower value 1 | locus YOR070C, strain gyp1, stronger effect = lower value 0.999 | locus YOR080W, strain dia2, stronger effect = lower value 0.994 | locus YOR083W, strain WHI5, stronger effect = lower value 0.997 | locus YOR106W, strain vam3, stronger effect = lower value 1.01 | locus YOR231W, strain MKK1, stronger effect = lower value 0.991 | locus YOR265W, strain rbl2, stronger effect = lower value 1.01 | locus YOR270C, strain vph1, stronger effect = lower value 1.03 | locus YOR290C, strain snf2, stronger effect = lower value 0.995 | locus YPL051W, strain arl3, stronger effect = lower value 1.02 | locus YPL078C, strain atp4, stronger effect = lower value 1.02 | locus YPL106C, strain sse1, stronger effect = lower value 0.984 | locus YPL240C, strain hsp82, stronger effect = lower value 0.992 | locus YPL256C, strain CLN2, stronger effect = lower value 0.987
